“And” between values parts separate entries of the source, which are not always exact repeats. Identical values can stand only once. Results filed as inconclusive are left out. Entries that show only a call come without a potency. More than one record can exist for a structure, and the calls need not agree. The source made the active and inactive calls. Unless noted, calls follow the shape of the dose curve; as a rule, active = well fitted cell-killing curve with a large enough effect in the repeat runs; inconclusive = weak or mixed curves; inactive = flat fitted curve, though single readings scatter. Starred links: 1 amine or outer side, 2 acyl side, 3 side chain; linkers in the order of their positions; H or OH if unused. Positions of bridges follow the written chain, without caps; N, C: chain ends. Non-standard residues stand in square brackets, D forms with d. Residues, ends and D or L forms follow the SMILES beside them. Chains are numbered I, II in the order given. Actinocin(9to1) = Cc1c2oc3c(C)ccc(C(=O)[*:1])c3nc-2c(C(=O)[*:2])c(N)c1=O; NMeV = CN[C@H](C(=O)O)C(C)C; Sar = CNCC(=O)O

In PubChem BioAssay (Tox21) one finds Potency and activity change, negative = cytotoxicity data, which are given here for 33 molecules.

Chain of Androgen receptor (Homo sapiens) (P10275 whole entry, looked up): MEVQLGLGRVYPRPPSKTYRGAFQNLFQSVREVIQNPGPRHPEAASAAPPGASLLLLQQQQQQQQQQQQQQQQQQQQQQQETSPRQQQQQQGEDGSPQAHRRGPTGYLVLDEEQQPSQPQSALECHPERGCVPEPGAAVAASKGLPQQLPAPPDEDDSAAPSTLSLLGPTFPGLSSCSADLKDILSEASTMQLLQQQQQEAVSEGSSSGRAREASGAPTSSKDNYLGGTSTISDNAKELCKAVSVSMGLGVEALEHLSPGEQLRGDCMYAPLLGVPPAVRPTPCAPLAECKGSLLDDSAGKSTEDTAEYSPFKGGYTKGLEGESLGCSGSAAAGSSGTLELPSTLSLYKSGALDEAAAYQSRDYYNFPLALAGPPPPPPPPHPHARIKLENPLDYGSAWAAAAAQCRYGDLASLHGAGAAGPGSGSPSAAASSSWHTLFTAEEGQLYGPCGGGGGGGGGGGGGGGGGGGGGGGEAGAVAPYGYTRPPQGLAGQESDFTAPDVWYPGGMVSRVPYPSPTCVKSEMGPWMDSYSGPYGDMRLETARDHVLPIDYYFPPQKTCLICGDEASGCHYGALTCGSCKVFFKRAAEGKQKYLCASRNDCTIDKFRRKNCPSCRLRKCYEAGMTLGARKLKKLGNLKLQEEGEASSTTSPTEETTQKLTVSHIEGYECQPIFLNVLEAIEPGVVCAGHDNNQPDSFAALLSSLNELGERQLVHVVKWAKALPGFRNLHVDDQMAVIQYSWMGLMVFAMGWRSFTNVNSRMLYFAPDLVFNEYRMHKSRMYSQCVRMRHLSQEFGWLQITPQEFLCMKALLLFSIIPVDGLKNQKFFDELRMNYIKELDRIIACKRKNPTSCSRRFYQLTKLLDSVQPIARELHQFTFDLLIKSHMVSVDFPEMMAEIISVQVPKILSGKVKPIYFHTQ

One assay addresses Androgen receptor (Homo sapiens) (UniProt P10275). Description: qHTS assay to identify small molecule agonists of the androgen receptor (AR) signaling pathway in the presence of an antagonist (AID 1259381; calls by dose curve; also: nearly all actives have a fitted effect of over 15% in size). Conditions: MDA-kb2 MMTV-luciferase, AR agonist + nilutamide, 16 h; series mostly up to 92.4 µM. The procedure, abridged:
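MDA-kb2 cells carrying MMTV-luciferase (AR/GR responsive), 3,000 cells/well, co-treated with 3.0 uM nilutamide final. Compounds at 15 concentrations, 16 hr at 37C without CO2. Luciferase luminescence read after 30 min with ONE-Glo.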
In general terms: Quantitative high-throughput screening tests each substance at several concentrations.
As to `COc1ccc(Cc2cnc(N)nc2N)cc1OC`, the Potency result was “inactive”. In the case of `COC(=O)c1cccc(C(=O)OC)c1`, the Potency entry is “inactive”. On the same count and under the same terms, then `C=CC(=O)OCCCCCCOC(=O)C=C`, with “inactive”; and `CCN(CC)CCOc1ccc(/C(=C(\Cl)c2ccccc2)c2ccccc2)cc1`, with “inactive”.

As to `Nc1cc(Cl)c(-c2cc(Cl)c(N)cc2Cl)cc1Cl`, the Potency entry is “inactive”.

For `CN1C(=O)c2ccc([N+](=O)[O-])cc2C1=O`, the Potency result was “inactive”.

Take `Cc1c2oc3c(C)ccc(C(=O)N[C@@H]4C(=O)N[C@H](C(C)C)C(=O)N5CCC[C@H]5C(=O)N(C)CC(=O)N(C)[C@@H](C(C)C)C(=O)O[C@@H]4C)c3nc-2c(C(=O)N[C@@H]2C(=O)N[C@H](C(C)C)C(=O)N3CCC[C@H]3C(=O)N(C)CC(=O)N(C)[C@@H](C(C)C)C(=O)O[C@@H]2C)c(N)c1=O` (I: T[dV]P[Sar][NMeV] / II: T[dV]P[Sar][NMeV]; ester I:1-I:C, II:1-II:C; linker I:N-II:N via Actinocin(9to1)): the Potency result is “inactive”.

As to `Cc1cc(OCCOCC[N+](C)(C)Cc2ccccc2)ccc1C(C)(C)CC(C)(C)C`, the Potency entry is “inactive”. The same measure, in the same setting: the value for `CCC(C)(Oc1ccc(C2(c3ccc(OC(C)(CC)C(=O)O)cc3)CCCCC2)cc1)C(=O)O` (centres undefined) was “inactive”; that for `Oc1ccc(Cl)cc1Cc1cc(Cl)ccc1O` was “inactive”; that for `CC1COC(=O)O1` (centres undefined) was “inactive”.

System in the next assay: not listed separately
The assay can be described thus: qHTS assay to identify small molecule antagonists of the estrogen receptor beta (ER-beta) signaling pathway - cell viability counter screen (AID 1259382). Also: nearly all actives have a fitted effect of over 55% in size. Also: potency is read from the fitted curve at half-maximal effect.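 As to activity change, negative = cytotoxicity: HEK293T cells carrying ER-beta-UAS-bla reporter stimulated with estradiol.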 Conditions: ER-beta-UAS-bla HEK293T viability, CellTiter-Glo luminescence, 16 h; series mostly up to 92.4 µM. The procedure, abridged:
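ER-beta-UAS-bla HEK293T cells in 2% charcoal-stripped FBS medium, treated with compound plus 1 nM 17-beta-estradiol for 16 h at 37C. Viability read by CellTiter-Glo luminescence after 30 min at room temperature in the same wells.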
`COc1ccc(Cc2cnc(N)nc2N)cc1OC`: the Potency entry is “inactive”. The same measure, in the same setting: the value for `COC(=O)c1cccc(C(=O)OC)c1` was “inactive”; that for `Cc1scc2c1N(C(=O)CN1CCN(C)CC1)c1ccccc1NC2=O` was “inactive”; that for `CC(C)(C)NCC(O)COc1ccccc1OCC1CCCO1` (centres undefined) was “inactive”. Still for that read-out and setting: then `C=CC(=O)OCCCCCCOC(=O)C=C`, with “inactive”; and `CCN(CC)CCOc1ccc(/C(=C(\Cl)c2ccccc2)c2ccccc2)cc1`, with 44.2 µM (active) and 29.8 µM (active). Still for that read-out and setting: then `C/C=C/c1ccc(OCC)c(O)c1`, with “inactive”. For the molecule `CCCCCCCCCCCCCCCCCl`, the activity change, negative = cytotoxicity was 3.31% [at 19 µM] (inactive). For the molecule `Nc1cc(Cl)c(-c2cc(Cl)c(N)cc2Cl)cc1Cl`, the Potency is 17.2 µM (active) and 27.3 µM (active). On the same count and under the same terms, the value for `O=C(Cl)c1cccc(C(=O)Cl)c1` was “inactive”; that for `CN1C(=O)c2ccc([N+](=O)[O-])cc2C1=O` was “inactive”.

As to `CC(C)(C)c1ccccc1`, the Potency result is “inactive”.

On to `Oc1c(Cl)cc(Cl)cc1Sc1cc(Cl)cc(Cl)c1O`, for which the Potency was 30.7 µM (active) and 54.5 µM (active). Still for that read-out and setting: the value for `Cc1c2oc3c(C)ccc(C(=O)N[C@@H]4C(=O)N[C@H](C(C)C)C(=O)N5CCC[C@H]5C(=O)N(C)CC(=O)N(C)[C@@H](C(C)C)C(=O)O[C@@H]4C)c3nc-2c(C(=O)N[C@@H]2C(=O)N[C@H](C(C)C)C(=O)N3CCC[C@H]3C(=O)N(C)CC(=O)N(C)[C@@H](C(C)C)C(=O)O[C@@H]2C)c(N)c1=O` (I: T[dV]P[Sar][NMeV] / II: T[dV]P[Sar][NMeV]; ester I:1-I:C, II:1-II:C; linker I:N-II:N via Actinocin(9to1)) was “inactive”.

For `O=C(O[C@@H]1Cc2c(O)cc(O)cc2O[C@@H]1c1cc(O)c(O)c(O)c1)c1cc(O)c(O)c(O)c1`, the Potency entry is “inactive”.

Consider `C=C(C)C(=O)O`, for which the Potency entry is “inactive”.

As for `O=c1n(CC2CO2)c(=O)n(CC2CO2)c(=O)n1CC1CO1` (centres undefined), the Potency result is “inactive”.

`c1ccc2n[nH]nc2c1`: the Potency result is “inactive”.

In the case of `CCCCCCC(O)CCCCCCCCCCC(=O)O` (centres undefined), the Potency entry is “inactive and 30.6 µM (active)”. Same read-out and setting: the value for `O=C1Nc2ccccc2C1(c1ccc(O)cc1)c1ccc(O)cc1` was “inactive”; that for `Cc1cc(OCCOCC[N+](C)(C)Cc2ccccc2)ccc1C(C)(C)CC(C)(C)C` was 21.6 µM (active) and 13.3 µM (active).

Consider `CCC(C)(Oc1ccc(C2(c3ccc(OC(C)(CC)C(=O)O)cc3)CCCCC2)cc1)C(=O)O` (centres undefined), for which the Potency result was “inactive”. As for `Oc1ccc(Cl)cc1Cc1cc(Cl)ccc1O`, the Potency was 27.8 µM (active) and 27.3 µM (active). Still for that read-out and setting: then `N[C@@H]1CONC1=O`, with “inactive”; and `Cc1ccnc2c1NC(=O)c1cccnc1N2C1CC1`, with “inactive”. For `COC(c1ccccc1)(c1ccccc1)[C@H](Oc1nc(C)cc(C)n1)C(=O)O`, the Potency entry is “inactive”. As for `CCOC(=O)C(C)C(C)=O` (centres undefined), the Potency result was “inactive”. On the same count and under the same terms, the value for `CCC(=O)/C=C/C1C(C)=CCCC1(C)C` (centres undefined) was “inactive”; that for `CC(C(O)c1ccc(O)cc1)N1CCC(Cc2ccccc2)CC1` (centres undefined) was “inactive”. Still for that read-out and setting: the value for `O=C(O)CCc1ccccc1` was “inactive”; that for `CC1COC(=O)O1` (centres undefined) was “inactive”; that for `CCn1c2ccccc2c2cc(N)ccc21` was “inactive”. The same measure, in the same setting: the value for `CC(C)(C)c1cc(C(C)(C)C)c(O)c(C(C)(C)C)c1` was “inactive”.
